DRD3 antagonist: D3 dopamine receptor (human) antagonism | D3R cells, DiscoveRx beta-arrestin luminescence, antagonist mode; stronger effect = lower value | max response, negative = inhibition, % | 360,000 compounds, 2.5% hits | AID 652054; in the data active means max response below about -50%; inconclusive means no clear call, values can overlap the other calls; further: on the % scale 0 is the no-effect control and ±100 the full control effect
Target sequence (P35462 whole entry, looked up): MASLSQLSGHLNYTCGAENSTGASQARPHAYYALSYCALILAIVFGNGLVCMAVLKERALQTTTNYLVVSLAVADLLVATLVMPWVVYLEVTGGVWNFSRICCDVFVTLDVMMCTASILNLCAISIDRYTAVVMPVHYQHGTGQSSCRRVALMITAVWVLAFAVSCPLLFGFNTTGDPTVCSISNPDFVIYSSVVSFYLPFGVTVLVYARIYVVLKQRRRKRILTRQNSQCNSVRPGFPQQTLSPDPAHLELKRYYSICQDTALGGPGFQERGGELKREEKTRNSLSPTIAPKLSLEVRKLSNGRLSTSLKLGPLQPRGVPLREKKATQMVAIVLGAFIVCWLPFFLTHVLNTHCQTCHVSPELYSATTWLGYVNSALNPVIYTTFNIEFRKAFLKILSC
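Cells expressing the human receptor were seeded at 1500 cells/well, incubated overnight at 37 degrees C in 5% CO2, then exposed to library compounds with dopamine controls for 90 minutes at 37 degrees C before luminescent detection.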
D1 antagonist: human D1 dopamine receptor antagonism; P21728; activity change, negative = inhibition, % at 10 µM; 360,000 compounds, 3.2% hits; HEK293 TREx D1 cells, calcium flux, dopamine EC80; stronger effect = lower value; in the data active means activity change below about -30%; further: on the % scale 0 is the no-effect control and ±100 the full control effect
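HEK293 T-REx cells expressing inducible, force-coupled D1 receptor; no-wash Ca dye, 30–90 min RT. Cmpd → 180 s read at 1 Hz → EC80 DA → 180 s read.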
D1 PAM: human D1 dopamine receptor positive modulation; P21728; HEK293 TREx D1 cells, calcium flux, dopamine EC20 potentiation; potentiation, % at 10 µM; 360,000 compounds, 0.036% hits; in the data active means potentiation above about 30%; further: 0% is about no effect
D1 ag: human D1 receptor agonism; P21728; HEK293 T-REx D1 cells, calcium flux, agonist mode; activation, % at 2 µM; 360,000 compounds, 1% hits; AID 504660; in the data active means activation above about 30%; further: 0% is about no effect
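Inducible HEK293 T-REx D1 cells, force-coupled to calcium signalling, were plated at 4000 cells/well with tetracycline and held overnight at 30 C. After no-wash calcium dye loading, compound-evoked calcium rise over 180 s flagged agonists.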
D3 ag: D3 dopamine receptor (human) agonism; P35462; D3R DiscoveRx beta-arrestin cells, luminescence, 90 min; max activation, %; 410,000 compounds, 0.58% hits; AID 652048; in the data active means max activation above about 30%; further: 0% is about no effect
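Agonist mode: compounds and dopamine controls were applied to plated cells for 90 min at 37 degrees C after an overnight attachment at 1500 cells/well. Luminescent read-out followed 30 - 60 minutes at room temperature with DiscoveRx detection reagent.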
* = called active by the depositor; ? = inconclusive; . = no result given; ! = a repeat was not active. The list is not random: actives were taken first. Their share in the collection is about 6%.

SMILES	DRD3 antagonist	D1 antagonist	D1 PAM	D1 ag	D3 ag
COc1ccc(OC)c(CCNc2ncnc3onc(-c4ccc(Cl)cc4)c23)c1	.	-3	0	11	0
CC(NC(=O)Nc1ccc([N+](=O)[O-])cc1)C(c1cccs1)N1CCCC1 (stereo unspecified)	-6	159	17	175*	-8
CN(C)C(CNC(=O)Cc1cccc(C(F)(F)F)c1)c1ccccc1 (stereo unspecified)	-3	-12	-7	3	-11
O=C(CN1CCN(c2cccc(C(F)(F)F)c2)CC1)Nc1cccc(C(F)(F)F)c1	?	-8	-4	0	-8
COc1cc(OC)cc(C(=O)NCC(=O)Nc2ccc(-c3ccccc3)cc2)c1	-59*	-9	-9	9	-24
Cc1nc(Cc2ccc(OC(C)C)cc2)[nH]c(=O)c1CC(=O)O	11	4	-2	5	5
COc1ccc(Nc2nnc(SC(C(=O)Nc3cc(C)ccc3C)c3ccccc3)s2)cc1 (stereo unspecified)	10	1	-6	1	-2
COc1cc(/C=N/NS(=O)(=O)c2ccc3ccccc3c2)ccc1OCc1ccc(C(=O)O)cc1	0	-30*	-16	2	8
Cc1ccc(CN2C(=O)C(Cc3ccccc3)Nc3ncnc(N4CCN(c5ccccc5)CC4)c32)cc1 (stereo unspecified)	-140*	3	-1	3	-65
COc1cc(CN2CCN(Cc3c[nH]c4ccccc34)CC2CCO)cc(OC)c1 (stereo unspecified)	0	8	1	17	-10
Cc1c(Cl)cccc1NS(=O)(=O)c1ccc2[nH]cc(C(=O)NC3CCCC3)c(=O)c2c1	.	-12	7	1	-1
Cc1ccc(S(=O)(=O)NCCCN2CCOCC2)cc1C	-67*	1	-6	1	-1
CCCCCc1ccc(OCCOCCn2c[n+](C)c3ccccc32)c(CCCCC)c1	23	16	-10	129*	-1
CC(OC(=O)CC1CCCC1)C(=O)Nc1ccc(Cl)cn1 (stereo unspecified)	-54*	4	-5	1	-2
COCCCNc1nc2c(c(=O)n(C)c(=O)n2C)n1Cc1cccc(OC)c1	-19	-9	1	0	-3
Cc1ccc(-n2nc(C)c3c(C)c(CCC(=O)NCc4ccccc4Cl)c(C)nc32)cc1C	.	-28	-1	-1	1
CCc1ccccc1NC(=S)N(CCN1CCOCC1)Cc1ccccc1F	-16	-12	0	0	-5
COc1ccc(C(=O)Nc2cccc(-c3cn4ccsc4n3)c2)cc1OC	.	-9	-4	-1	1
O=C(OCC1(COC(=O)c2cccnc2)CCCC(COC(=O)c2cccnc2)(COC(=O)c2cccnc2)C1O)c1cccnc1	.	.	.	.	8
N#Cc1nc(Nc2cc(F)cc(F)c2)nc(Nc2cc(F)cc(F)c2)n1	.	-20	-2	2	.
c1ccc(CN2OCC3Cn4c(nc5ccccc54)C32)cc1 (stereo unspecified)	2	33	-3	2	15
CC(=O)Nc1ccc(N(CC(=O)NC2CCCCC2)C(=O)Cn2nnc(-c3ccccc3)n2)cc1	-19	-27	-8	-1	-1
COc1ccccc1NC(=O)COC(=O)/C=C/c1ccc(OC)c(OC)c1	0	.	.	.	1
O=C(c1ccccc1)c1ccc(NCCCn2ccnc2)c([N+](=O)[O-])c1	?	-35*	-12	15	-6
O=C(CSc1nc2sc3c(c2c(=O)[nH]1)CCCC3)Nc1ccccc1F	.	-11	1	5	0
SMILES	DRD3 antagonist	D1 antagonist	D1 PAM	D1 ag	D3 ag
CCN(CC)c1ccc2cc(C(N)=O)c(=O)oc2c1	-3	1	2	32*	-1
O=C(N/N=C/c1c(O)n(-c2ccc(Cl)cn2)c(=O)c2ccccc12)C1CC1	17	4	2	1	13
Cc1ccc(N2C(=O)N(CC(=O)NC(c3ccccc3)c3ccccc3)C(=O)C2C)cc1 (stereo unspecified)	2	-12	-2	9	2
Cc1cccc(CNC(=O)C2CCC(=O)N(C3CCCCCC3)C2)c1 (stereo unspecified)	18	-23	-3	0	-3
CC1CN(CCOCCSc2ccccc2)CC(C)O1 (stereo unspecified)	-67*	12	5	3	-4
C#CC(C)(CC)NC(=O)c1cnn2c(C(F)F)cc(-c3ccccc3OC)nc12 (stereo unspecified)	.	8	0	6	64*
CC(C)c1ccc(/C=C(\c2nc3ccccc3[nH]2)S(=O)(=O)c2ccccc2)cc1	-73*	-13	-5	3	-11
O=C(NCc1ccncc1)c1nc(-c2cccs2)no1	-2	-12	2	8	-1
CCc1nc2nc(C)c(NS(=O)(=O)c3ccc(C)cc3)c(=O)n2[nH]1	.	-20	-1	3	1
Cc1ccc(-n2ncc3c(N4CCN(c5ccccc5)CC4)ncnc32)c(C)c1	33	-24	-4	5	36*
CCN(CC)S(=O)(=O)c1cc(NC(=O)CCCOc2ccc(C(C)=O)cc2)ccc1C	-23	-14	-4	7	1
Cc1nc(N2CCN(c3ccccn3)CC2)c2c(C)c(C(=O)Nc3c(F)cc(F)cc3Br)sc2n1	40	7	0	3	39*
CN(C)c1nc(Nc2ccc(F)cc2)nc(Oc2ccc(F)cc2)n1	6	-1	-2	5	0
Cc1onc(-c2c(Cl)cccc2Cl)c1C(=O)N1CCCc2ccccc21	-17	18	1	139*	21
COc1ccc(N2CCN(C(=O)c3cc4c(s3)CCCCC4)CC2)cc1	-2	-57*	-11	1	-11
CCCNC(=O)NC(=O)CSc1nncs1	-8	10	2	3	-6
CCCOc1ccc(C(=O)NNC(=S)NC(=O)c2cccs2)cc1	1	-26	11	104*	-1
Cc1cc(NC(=O)COn2nnc3ccc(Cl)cc32)no1	2	-6	-6	1	6
CCOc1ccc(CN2CCN(C(=O)c3ccccc3)CC2)cc1	-80*	-11	2	3	-15
C/C=C(/CC[C@@H](C)[C@H]1CC[C@H]2C3=CC[C@H]4[C@H](C)[C@@H](O)CC[C@]4(C)[C@H]3CC[C@]12C)C(C)C	.	.	.	.	9
OC(c1cc(-c2ccc(C(F)(F)F)cc2)nc(C(F)(F)F)c1)C1CCCCN1 (stereo unspecified)	21	-11	13	158*	0
O=[N+]([O-])c1ccc(C(c2sc3nc(-c4ccco4)nn3c2O)N2CCN(c3cccc(Cl)c3)CC2)cc1 (stereo unspecified)	.	.	0	-2	-11
O=C(CN1C2CCCC1CC(NC(=O)c1ccccc1)C2)Nc1ccccc1 (stereo unspecified)	-26	-53*	-4	9	-12
CN1CCN(CC#CC(C)(O)C2CC3C=CC2C3)CC1 (stereo unspecified)	0	-74*	-1	4	-15

Compound activity: PubChem, National Center for Advancing Translational Sciences (NCATS)
